In assay [1] the target is 5'-AMP-activated protein kinase catalytic subunit alpha-2 (Homo sapiens) (UniProt P54646). As to conditions: at 1 µM.
The target of assay [2] is T1, NUAK family SNF1-like kinase 1 (Homo sapiens) (UniProt O60285).
T1 sequence (whole entry): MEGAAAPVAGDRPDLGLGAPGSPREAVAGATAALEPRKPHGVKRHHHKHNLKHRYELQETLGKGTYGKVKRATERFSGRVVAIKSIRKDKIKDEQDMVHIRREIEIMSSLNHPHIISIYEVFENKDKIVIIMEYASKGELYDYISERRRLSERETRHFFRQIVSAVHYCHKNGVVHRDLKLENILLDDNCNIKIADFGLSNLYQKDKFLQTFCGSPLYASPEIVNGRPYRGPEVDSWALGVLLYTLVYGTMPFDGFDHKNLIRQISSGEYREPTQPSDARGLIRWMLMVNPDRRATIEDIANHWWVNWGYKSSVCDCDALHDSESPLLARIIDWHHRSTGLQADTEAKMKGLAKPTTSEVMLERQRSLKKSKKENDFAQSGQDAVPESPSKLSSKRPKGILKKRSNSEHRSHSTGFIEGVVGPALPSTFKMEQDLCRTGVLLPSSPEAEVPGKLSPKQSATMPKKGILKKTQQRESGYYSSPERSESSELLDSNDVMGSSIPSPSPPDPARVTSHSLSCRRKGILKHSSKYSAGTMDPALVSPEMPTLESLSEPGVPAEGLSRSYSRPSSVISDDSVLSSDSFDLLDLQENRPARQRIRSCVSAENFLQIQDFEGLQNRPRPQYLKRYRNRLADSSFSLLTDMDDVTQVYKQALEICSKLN
As to conditions: at 0.1 µM.

The target of assay [3] is T2, Serine/threonine-protein kinase BRSK1 (Homo sapiens) (UniProt Q8TDC3).
T2 sequence (whole entry): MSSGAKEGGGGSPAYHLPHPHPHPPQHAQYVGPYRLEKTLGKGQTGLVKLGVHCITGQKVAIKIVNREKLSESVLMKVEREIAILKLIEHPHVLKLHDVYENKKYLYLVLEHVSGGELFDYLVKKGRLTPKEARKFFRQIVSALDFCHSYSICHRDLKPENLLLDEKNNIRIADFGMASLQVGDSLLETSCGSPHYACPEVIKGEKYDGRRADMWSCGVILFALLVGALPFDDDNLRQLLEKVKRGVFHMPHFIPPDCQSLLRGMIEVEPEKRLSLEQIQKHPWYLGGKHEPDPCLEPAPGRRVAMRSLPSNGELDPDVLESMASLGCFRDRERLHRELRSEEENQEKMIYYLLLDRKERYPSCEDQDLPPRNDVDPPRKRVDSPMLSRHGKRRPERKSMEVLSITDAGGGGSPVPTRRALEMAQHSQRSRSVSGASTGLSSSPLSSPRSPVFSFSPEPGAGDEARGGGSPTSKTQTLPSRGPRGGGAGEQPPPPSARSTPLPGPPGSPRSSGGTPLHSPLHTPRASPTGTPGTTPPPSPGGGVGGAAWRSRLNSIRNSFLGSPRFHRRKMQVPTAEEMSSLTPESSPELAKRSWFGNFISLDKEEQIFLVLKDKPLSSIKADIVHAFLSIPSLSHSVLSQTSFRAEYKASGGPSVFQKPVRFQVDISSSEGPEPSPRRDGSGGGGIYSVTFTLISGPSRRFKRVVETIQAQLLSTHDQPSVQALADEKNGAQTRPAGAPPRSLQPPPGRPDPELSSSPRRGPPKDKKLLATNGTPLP
As to conditions: at 0.1 µM.

Assay [4] addresses T2, Serine/threonine-protein kinase BRSK1 (Homo sapiens). As to conditions: at 1 µM.
Assay [5] concerns the target T3, Serine/threonine-protein kinase BRSK2 (Homo sapiens) (UniProt Q8IWQ3).
T3 sequence (whole entry): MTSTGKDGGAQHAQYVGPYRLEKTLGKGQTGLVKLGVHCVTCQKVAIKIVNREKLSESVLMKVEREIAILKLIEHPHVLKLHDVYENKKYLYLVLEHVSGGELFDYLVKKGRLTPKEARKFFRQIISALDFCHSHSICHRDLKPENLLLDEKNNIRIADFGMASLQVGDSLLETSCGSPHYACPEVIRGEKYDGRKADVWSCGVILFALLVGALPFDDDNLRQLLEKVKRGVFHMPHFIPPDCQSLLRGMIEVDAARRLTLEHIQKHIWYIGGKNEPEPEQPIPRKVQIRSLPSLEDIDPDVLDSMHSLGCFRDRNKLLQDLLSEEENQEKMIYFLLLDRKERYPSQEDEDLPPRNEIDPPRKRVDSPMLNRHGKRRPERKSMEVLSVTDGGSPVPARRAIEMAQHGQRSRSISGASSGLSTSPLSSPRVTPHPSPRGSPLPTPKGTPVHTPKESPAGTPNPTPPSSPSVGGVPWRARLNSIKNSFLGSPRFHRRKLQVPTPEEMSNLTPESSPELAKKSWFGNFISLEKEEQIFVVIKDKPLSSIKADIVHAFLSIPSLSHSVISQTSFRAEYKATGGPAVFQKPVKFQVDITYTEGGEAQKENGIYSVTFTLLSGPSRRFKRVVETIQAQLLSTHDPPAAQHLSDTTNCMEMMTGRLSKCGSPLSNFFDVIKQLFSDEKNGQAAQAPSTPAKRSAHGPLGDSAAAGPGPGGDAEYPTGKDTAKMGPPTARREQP
As to conditions: at 0.1 µM.

For assay [6], the target named is T3, Serine/threonine-protein kinase BRSK2 (Homo sapiens). As to conditions: at 1 µM.
Assay [7] has as its target Calcium/calmodulin-dependent protein kinase type 1D (Homo sapiens) (UniProt Q8IU85). As to conditions: at 0.1 µM.
The target is the same in assay [8]. As to conditions: at 1 µM.
The target of assay [9] is Calcium/calmodulin-dependent protein kinase type II subunit alpha (Homo sapiens) (UniProt Q9UQM7). As to conditions: at 0.1 µM.
Assay [10] shares this target. As to conditions: at 1 µM.
The target of assay [11] is Calcium/calmodulin-dependent protein kinase type II subunit delta (Homo sapiens) (UniProt Q13557). As to conditions: at 0.1 µM.
For assay [12] the target is unchanged. As to conditions: at 1 µM.
Assay [13] addresses T4, Calcium/calmodulin-dependent protein kinase type IV (Homo sapiens) (UniProt Q16566).
T4 sequence (whole entry): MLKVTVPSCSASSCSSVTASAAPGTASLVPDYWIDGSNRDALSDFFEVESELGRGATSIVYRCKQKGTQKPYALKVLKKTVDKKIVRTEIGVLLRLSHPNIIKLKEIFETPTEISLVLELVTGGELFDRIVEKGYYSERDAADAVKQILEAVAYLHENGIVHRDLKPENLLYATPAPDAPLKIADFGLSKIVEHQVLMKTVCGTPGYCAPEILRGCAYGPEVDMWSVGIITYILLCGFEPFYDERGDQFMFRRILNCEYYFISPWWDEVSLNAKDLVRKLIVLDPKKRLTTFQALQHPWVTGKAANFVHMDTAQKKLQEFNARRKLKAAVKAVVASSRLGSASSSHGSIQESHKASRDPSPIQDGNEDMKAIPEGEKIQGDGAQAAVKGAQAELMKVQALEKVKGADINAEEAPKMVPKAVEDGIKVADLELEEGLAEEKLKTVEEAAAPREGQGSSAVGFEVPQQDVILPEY
As to conditions: at 0.1 µM.

The target in assay [14] is T4, Calcium/calmodulin-dependent protein kinase type IV (Homo sapiens). As to conditions: at 1 µM.
The target of assay [15] is T5, Serine/threonine-protein kinase Chk1 (Homo sapiens) (UniProt O14757).
T5 sequence (whole entry): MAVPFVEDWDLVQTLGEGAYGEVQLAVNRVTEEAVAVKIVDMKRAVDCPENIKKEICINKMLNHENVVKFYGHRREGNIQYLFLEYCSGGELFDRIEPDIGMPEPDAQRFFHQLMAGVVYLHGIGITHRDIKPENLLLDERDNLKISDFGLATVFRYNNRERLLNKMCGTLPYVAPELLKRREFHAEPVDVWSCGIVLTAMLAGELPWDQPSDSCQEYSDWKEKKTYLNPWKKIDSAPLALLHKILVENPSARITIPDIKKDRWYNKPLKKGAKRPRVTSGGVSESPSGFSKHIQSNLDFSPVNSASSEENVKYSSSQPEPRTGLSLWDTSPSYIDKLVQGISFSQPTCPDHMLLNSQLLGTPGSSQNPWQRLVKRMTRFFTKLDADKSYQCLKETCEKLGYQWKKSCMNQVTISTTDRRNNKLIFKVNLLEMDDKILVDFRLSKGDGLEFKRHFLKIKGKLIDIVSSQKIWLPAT
As to conditions: at 0.1 µM.

Assay [16] addresses T5, Serine/threonine-protein kinase Chk1 (Homo sapiens). As to conditions: at 1 µM.
Assay [17] addresses Serine/threonine-protein kinase Chk2 (Homo sapiens) (UniProt O96017). As to conditions: at 0.1 µM.
Assay [18] has the same target. As to conditions: at 1 µM.
The target in assay [19] is Death-associated protein kinase 1 (Homo sapiens) (UniProt P53355). As to conditions: at 0.1 µM.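 Further: reported figure is the mean inhibition of DAPK1.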
For assay [20], the target named is T1, NUAK family SNF1-like kinase 1 (Homo sapiens). As to conditions: at 1 µM.

The term inhibition denotes the drop in the measured response relative to a control, in per cent.

Sequence of 5'-AMP-activated protein kinase catalytic subunit alpha-2 (Homo sapiens) (P54646 whole entry, looked up): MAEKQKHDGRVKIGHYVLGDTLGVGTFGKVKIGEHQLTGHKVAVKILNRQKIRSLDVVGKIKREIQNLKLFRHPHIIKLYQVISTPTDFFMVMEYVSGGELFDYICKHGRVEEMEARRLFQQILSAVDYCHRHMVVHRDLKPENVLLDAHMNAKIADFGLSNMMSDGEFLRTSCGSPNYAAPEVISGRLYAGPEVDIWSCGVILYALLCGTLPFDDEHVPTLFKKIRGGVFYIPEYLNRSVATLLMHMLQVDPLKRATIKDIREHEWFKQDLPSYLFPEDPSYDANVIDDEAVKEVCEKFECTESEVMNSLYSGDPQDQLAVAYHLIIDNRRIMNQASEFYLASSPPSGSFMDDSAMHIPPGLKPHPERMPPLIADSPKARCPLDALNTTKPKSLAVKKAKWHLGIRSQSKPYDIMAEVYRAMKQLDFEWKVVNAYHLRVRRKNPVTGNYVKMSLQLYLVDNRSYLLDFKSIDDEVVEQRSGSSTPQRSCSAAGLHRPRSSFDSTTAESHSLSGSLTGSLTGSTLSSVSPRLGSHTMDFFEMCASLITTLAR
Sequence of Death-associated protein kinase 1 (Homo sapiens) (P53355 whole entry, looked up): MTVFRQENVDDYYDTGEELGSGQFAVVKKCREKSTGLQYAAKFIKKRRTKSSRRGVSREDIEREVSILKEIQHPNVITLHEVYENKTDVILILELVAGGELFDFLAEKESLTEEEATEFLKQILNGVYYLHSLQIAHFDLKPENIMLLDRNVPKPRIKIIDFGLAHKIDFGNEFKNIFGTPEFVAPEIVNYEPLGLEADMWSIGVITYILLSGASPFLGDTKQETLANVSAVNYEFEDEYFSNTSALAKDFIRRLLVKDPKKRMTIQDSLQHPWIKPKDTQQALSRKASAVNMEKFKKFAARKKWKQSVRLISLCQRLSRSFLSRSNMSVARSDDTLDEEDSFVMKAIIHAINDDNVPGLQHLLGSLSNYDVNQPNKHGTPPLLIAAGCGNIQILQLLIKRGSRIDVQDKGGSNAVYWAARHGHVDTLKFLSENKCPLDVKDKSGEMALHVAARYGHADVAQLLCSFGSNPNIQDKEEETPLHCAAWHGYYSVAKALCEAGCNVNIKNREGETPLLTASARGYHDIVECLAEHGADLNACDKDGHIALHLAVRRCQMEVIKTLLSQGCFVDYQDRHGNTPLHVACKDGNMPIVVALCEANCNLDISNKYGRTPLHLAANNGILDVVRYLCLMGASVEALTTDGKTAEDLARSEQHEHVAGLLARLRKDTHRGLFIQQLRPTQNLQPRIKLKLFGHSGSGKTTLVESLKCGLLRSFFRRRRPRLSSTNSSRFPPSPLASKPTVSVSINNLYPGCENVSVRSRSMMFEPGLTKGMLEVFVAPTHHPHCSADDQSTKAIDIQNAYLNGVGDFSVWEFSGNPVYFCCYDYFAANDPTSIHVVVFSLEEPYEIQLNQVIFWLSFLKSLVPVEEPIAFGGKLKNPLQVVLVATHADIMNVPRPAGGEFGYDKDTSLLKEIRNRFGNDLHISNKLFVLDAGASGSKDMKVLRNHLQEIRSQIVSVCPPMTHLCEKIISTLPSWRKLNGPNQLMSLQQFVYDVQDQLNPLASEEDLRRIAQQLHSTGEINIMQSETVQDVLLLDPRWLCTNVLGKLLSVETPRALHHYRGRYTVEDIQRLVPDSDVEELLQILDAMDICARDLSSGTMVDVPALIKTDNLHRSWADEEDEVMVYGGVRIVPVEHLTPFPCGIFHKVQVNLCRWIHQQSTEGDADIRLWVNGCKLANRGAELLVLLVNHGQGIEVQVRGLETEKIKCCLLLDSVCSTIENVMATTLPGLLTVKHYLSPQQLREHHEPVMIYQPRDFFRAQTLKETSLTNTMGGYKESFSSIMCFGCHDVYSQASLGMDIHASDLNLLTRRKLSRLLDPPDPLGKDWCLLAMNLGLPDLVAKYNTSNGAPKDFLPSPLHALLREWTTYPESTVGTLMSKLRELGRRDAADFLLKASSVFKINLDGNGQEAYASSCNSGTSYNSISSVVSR
Sequence of Calcium/calmodulin-dependent protein kinase type 1D (Homo sapiens) (Q8IU85 whole entry, looked up): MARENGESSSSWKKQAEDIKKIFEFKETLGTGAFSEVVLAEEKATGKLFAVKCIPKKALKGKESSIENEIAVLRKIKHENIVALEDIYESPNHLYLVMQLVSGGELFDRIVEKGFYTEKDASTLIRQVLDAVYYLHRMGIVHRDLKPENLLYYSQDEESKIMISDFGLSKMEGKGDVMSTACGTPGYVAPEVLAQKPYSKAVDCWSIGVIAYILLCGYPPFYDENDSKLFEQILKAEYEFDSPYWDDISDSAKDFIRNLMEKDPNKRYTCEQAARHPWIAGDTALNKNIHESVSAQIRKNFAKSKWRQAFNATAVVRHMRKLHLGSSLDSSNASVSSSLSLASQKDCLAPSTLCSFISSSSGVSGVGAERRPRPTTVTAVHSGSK
Sequence of Calcium/calmodulin-dependent protein kinase type II subunit delta (Homo sapiens) (Q13557 whole entry): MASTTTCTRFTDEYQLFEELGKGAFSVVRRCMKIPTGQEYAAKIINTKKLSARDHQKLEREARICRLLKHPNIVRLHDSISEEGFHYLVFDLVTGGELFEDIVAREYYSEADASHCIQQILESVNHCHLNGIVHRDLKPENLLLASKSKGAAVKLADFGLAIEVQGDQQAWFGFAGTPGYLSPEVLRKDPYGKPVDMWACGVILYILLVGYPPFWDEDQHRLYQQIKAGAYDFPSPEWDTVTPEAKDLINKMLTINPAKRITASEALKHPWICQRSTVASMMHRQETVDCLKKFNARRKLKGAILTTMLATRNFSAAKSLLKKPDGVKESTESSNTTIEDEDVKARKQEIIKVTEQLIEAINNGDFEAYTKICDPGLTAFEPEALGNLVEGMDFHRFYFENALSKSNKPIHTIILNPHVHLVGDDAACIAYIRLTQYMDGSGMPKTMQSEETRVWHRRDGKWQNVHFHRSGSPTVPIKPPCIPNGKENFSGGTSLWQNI
Sequence of Calcium/calmodulin-dependent protein kinase type II subunit alpha (Homo sapiens) (Q9UQM7 whole entry): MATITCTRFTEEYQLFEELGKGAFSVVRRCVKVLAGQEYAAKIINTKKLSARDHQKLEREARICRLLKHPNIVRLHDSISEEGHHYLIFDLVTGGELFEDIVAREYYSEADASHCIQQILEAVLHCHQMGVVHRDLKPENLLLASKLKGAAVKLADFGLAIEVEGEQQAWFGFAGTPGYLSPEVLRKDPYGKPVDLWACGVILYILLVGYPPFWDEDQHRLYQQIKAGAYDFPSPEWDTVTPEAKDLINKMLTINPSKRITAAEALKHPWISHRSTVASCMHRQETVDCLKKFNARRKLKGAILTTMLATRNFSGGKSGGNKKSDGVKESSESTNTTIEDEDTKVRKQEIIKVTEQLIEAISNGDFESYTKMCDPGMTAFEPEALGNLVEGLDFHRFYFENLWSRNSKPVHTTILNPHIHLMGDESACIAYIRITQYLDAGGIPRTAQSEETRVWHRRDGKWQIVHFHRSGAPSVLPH
Sequence of Serine/threonine-protein kinase Chk2 (Homo sapiens) (O96017 whole entry): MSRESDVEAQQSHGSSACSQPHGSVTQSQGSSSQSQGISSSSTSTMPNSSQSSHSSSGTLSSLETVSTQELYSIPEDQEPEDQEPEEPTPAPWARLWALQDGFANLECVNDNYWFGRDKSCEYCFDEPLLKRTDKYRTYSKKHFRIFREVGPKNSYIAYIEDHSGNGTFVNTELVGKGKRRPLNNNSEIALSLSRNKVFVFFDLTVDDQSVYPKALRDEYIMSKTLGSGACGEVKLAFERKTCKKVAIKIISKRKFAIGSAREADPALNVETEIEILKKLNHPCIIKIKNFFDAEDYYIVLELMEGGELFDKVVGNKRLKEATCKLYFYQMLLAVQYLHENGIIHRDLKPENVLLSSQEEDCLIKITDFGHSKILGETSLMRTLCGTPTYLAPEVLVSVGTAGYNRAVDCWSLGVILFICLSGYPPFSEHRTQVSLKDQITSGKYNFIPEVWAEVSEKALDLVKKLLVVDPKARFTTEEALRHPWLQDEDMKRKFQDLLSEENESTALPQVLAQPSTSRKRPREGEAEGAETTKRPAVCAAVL

With `Cc1ccc(NC(=O)c2ccnc(N3CCCC3)c2)cc1-c1ccc(C(=O)NCC2CC2)cc1`, the inhibition in [1] was found to be 8.93%; in assay [2], 5.1%; in assay [3], 3.85%; in assay [4], 3.6%; in [5], 2.81%; in [6], 4.83%. Besides, the inhibition in assay [7] stood at 0.91%; in assay [8] it was 2.39%; in assay [9] it was 4.45%; in [10] it was 5.72%; in assay [11], 4.6%; in assay [12], 7.16%. The inhibition in assay [13] was -0.3%; in assay [14] it was 2.35%; in assay [15] it was 3.53%; in assay [16], 7.14%; in assay [17], 3.26%; in assay [18] it was 4.85%. The inhibition in assay [19] was 2.4%.
Take `CNC(=O)c1cncc(/C=C/c2c(Cl)cccc2Cl)c1`: the inhibition in [1] was 1.77%; in [20], 7.27%; in assay [3], 4.16%; in [4], 7.3%; in assay [5], 1.54%; in assay [6], 9.33%. Moreover, the inhibition was -0.35% in assay [7]; 2.1% in assay [8]; 3% in [9]; 4.95% in assay [10]; 3.11% in assay [11]; 8.55% in assay [12]. Also, the inhibition in assay [13] was found to be 0.01%; in assay [14] it was 3.19%; in assay [15], 0.16%; in assay [16], 4.57%; in assay [17], 2.6%; in [18], 9.62%. Also, in assay [19], the inhibition was 2.23%.
`CS(=O)(=O)CCNCc1ccc(-c2ccc3ncnc(Nc4ccc(OCc5ccccc5)c(Cl)c4)c3c2)o1`: the inhibition in [1] was 0.49%; in assay [2], 0.49%; in [20] it was 1.58%; in [3], 0.43%; in assay [4], -0.39%; in assay [5] it was 0.27%. Also, the inhibition in assay [6] is 2.32%; in assay [7], -0.75%; in assay [8], 1.29%; in assay [9], -1.33%; in assay [10] it was -1.87%; in assay [11] it was -1.29%. Also, the inhibition is 1.59% in [12]; 0.2% in [13]; 1.37% in assay [14]; -6.61% in assay [15]; -6.9% in assay [16]; -6.13% in assay [17]. Besides, the inhibition in [18] is -4.43%; in assay [19], -9.06%.
Regarding `Fc1cccc(COc2ccc(Nc3ncnc4sc(-c5cccs5)cc34)cc2Cl)c1`, the inhibition in assay [1] is 0.62%; in [2] it was 4.02%; in assay [20] it was 7.65%; in assay [3] it was 0.56%; in [4], -0.44%; in assay [5], 0.22%. Moreover, the inhibition in assay [6] is 1.9%; in [7] it was -1.31%; in assay [8], 0.18%; in assay [9], -3%; in [10], -2.43%; in assay [11] it was -0.89%. Also, the inhibition was 1.53% in assay [12]; -0.72% in [14]; -6.44% in assay [15]; -5.05% in assay [16]; -6.31% in assay [17]; -6.27% in assay [18]. The inhibition in [19] was -9.21%.

Source of the values: ChEMBL document CHEMBL1961873, “Compounds: GSK PKIS; Assays: Nanosyn kinase panel” (2012).
